MEKK2 mut-MEK5: signal of MEK5 binding to mutant human MEKK2 PB1 domain; percent response, % at 10 µM; AID 1530; 290,000 compounds, 0.35% hits; bead flow cytometry, Alexa488-MEK5 binding to MEKK2 mutant; in the data active = percent response above about 24%, passing the limit was not always enough
ANO1 activ: activates or potentiates the mouse TMEM16A chloride channel; 340,000 compounds, 0.3% hits; B-score at 10 µM; Q8BHY3; AID 623877; HEK293 TMEM16A/YFP-H148Q/I152L, iodide quench fluorescence; stronger effect = lower value;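 active = fluorescence-ratio B-score plate-corrected deviation score at least 3 library SD below zero, with starting fluorescence score within 5 deviations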;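 note: channel opened by trigger with iodide after compound preincubation; score built on the fluorescence ratio of max minus min over baseline; more negative score means more quench and so TMEM16A activation or potentiation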
TMEM16A inh: mouse TMEM16A channel inhibition, primary screen; normalized B-score (activity score, 25-100; higher = stronger inhibition) at 10 µM; 310,000 compounds, 1.2% hits; HEK293 TMEM16A/YFP iodide influx fluorescence, ionomycin; AID 588511;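 active = ratio plate-corrected score three or more library SD toward inhibition, starting fluorescence score within five deviations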;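 note: score derived from kinetic fluorescence span divided by baseline fluorescence per well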
MEKK3 PB1 HTS: MEKK3-MEK5 PB1 interaction, increase or decrease; 290,000 compounds, 1.4% hits; bead-based flow cytometry, Alexa488-MEK5 binding to MEKK3; actives lie on both sides; 0 = blocked by unlabeled MEK5, 100 = vehicle; Q99759; AID 1529; binding response (% of control), % at 10 µM;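 active = binding response more than 3 SD above or below the average of its plate-row segment, actives on both sides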;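 note: Alexa488 bead fluorescence after subtracting the streptavidin-only scavenger bead signal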
NTR1 ag: activates human neurotensin receptor 1 | P30989 | NTR1-U2OS beta-arrestin-GFP spot imaging, agonist mode | activation, % at 20 µM | 330,000 compounds, 0.17% hits | AID 493036;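 active = activation at or above 40% of the spot to cytoplasm intensity ratio, with at least 20 cells analyzed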;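 note: 0% = DMSO without peptide and 100% = 100 nM NTR1 peptide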
Target sequence (P30989 whole entry, looked up): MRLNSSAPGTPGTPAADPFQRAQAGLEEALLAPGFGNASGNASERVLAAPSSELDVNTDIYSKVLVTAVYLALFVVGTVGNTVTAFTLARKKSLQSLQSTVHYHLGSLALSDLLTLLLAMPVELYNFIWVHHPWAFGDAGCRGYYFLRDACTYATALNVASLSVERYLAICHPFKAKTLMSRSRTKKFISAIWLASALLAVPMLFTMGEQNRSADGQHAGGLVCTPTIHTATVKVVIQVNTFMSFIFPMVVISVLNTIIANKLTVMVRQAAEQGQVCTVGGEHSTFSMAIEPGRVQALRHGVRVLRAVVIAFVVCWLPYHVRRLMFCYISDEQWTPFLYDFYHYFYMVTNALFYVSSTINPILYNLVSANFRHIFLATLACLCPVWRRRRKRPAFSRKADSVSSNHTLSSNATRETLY
MEKK2wt PB1 HTS: raises or lowers MEK5 binding to wildtype human MEKK2 PB1 domain; Q9Y2U5; binding response (% of control), % at 10 µM; 290,000 compounds, 1.1% hits; bead flow cytometry, Alexa488-MEK5 binding to MEKK2 WT; actives lie on both sides; in the data active = binding response below about 67% or above about 130%
TMEM16A reconf: re-confirmation of mouse TMEM16A chloride channel inhibitors. shares compounds with TMEM16A inh. HEK293 TMEM16A/YFP-H148Q, iodide quench fluorescence; ionomycin added to raise cell calcium. inhibition, % at 10 µM. 2,300 compounds, 39% hits. AID 652189;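 active = mean duplicate percent inhibition, scaled so buffer wells are 0 and the reference blocker 100, over three buffer SD above buffer mean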
HEK293 Ca mobil: counter-screen for TMEM16A inhibitors: effect on calcium mobilization; shares compounds with TMEM16A inh; TMEM16A/YFP HEK293, Fluo4 calcium mobilization; calcium response (% of ionomycin), % at 10 µM; 2,300 compounds, 2% hits;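 active = duplicate-averaged calcium signal over 20% of the ionomycin maximum, relative to buffer baseline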;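 note: each well's signal is peak minus trough fluorescence divided by its pre-addition baseline; 0% = buffer wells and 100% = ionomycin wells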
Parental YFP cnt: counter-screen for TMEM16A inhibitors: effect in parental YFP-HEK293 cells. YFP ratio F(max-min)/F0 at 10 µM. AID 652233. iodide YFP quench, ionomycin. 2,300 tested, under 10 active. shares compounds with TMEM16A inh;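 active = yellow fluorescent protein signal ratio exceeding the buffer control mean by over 5 SD of those controls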;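 note: ratio is mean of duplicate wells from kinetic YFP trace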
ClC-1 rat inh: selectivity of TMEM16A inhibitors: inhibition of rat ClC-1 chloride channel | AID 652236 | CHO ClC-1-YFP, iodide influx fluorescence quench; iodide control reads 0, buffer control 100 | shares compounds with TMEM16A inh | 2,300 tested, under 10 active | ratio percent, % at 10 µM;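 active = duplicate-mean ratio percent above the mean of iodide-only control wells, which defines zero, plus 5 of their SD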;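 note: higher percent means stronger block of ClC-1 iodide influx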
* = called active by the depositor; i = inactive; nt = no result shown. Compounds with a hit are over-represented: about 3.4% of the library has one in this group of screens.

SMILES	MEKK2 mut-MEK5	ANO1 activ	TMEM16A inh	MEKK3 PB1 HTS	NTR1 ag	MEKK2wt PB1 HTS	TMEM16A reconf	HEK293 Ca mobil	Parental YFP cnt	ClC-1 rat inh
CC(C)(CC(=O)N1CCN(c2ccc(Cl)cc2)CC1)CC1=NS(=O)(=O)c2ccccc2N1	nt	i	25*	nt	4.3	nt	i	i	-1.1	-8.0
CNC(=O)c1sc(N2N=C3/C(=C/c4ccccc4)CCCC3C2c2ccccc2)nc1C (stereo unspecified)	3.0	i	100*	108.0	11.4	98.0	46.0%*	57.5%*	-0.922	-6.5
COC(=O)N/N=C/c1c(C)c(C(=O)c2ccc(F)cc2)n2ccccc12	0.0	i	i	114.0	-1.3	101.0	nt	nt	nt	nt
O=C(CSc1ccc(Cl)cc1)N1CCN(c2ccc(Cl)cc2[N+](=O)[O-])CC1	-4.0	i	100*	99.0	2.8	94.0	i	i	-1.13	-2.5
CCOc1ccc(CN2CCC(n3nccc3NC(=O)CCCc3ccccc3)CC2)cc1	3.0	i	25*	97.0	0.9	116.0	i	i	-0.976	-2.0
CCOC(=O)c1c(NC(=O)C(=O)N/N=C/c2ccccc2OC)sc2c1CCCCC2	11.0	i	i	103.0	4.9	110.0	nt	nt	nt	nt
OCC[C@@H]1C[C@@H](O)[C@H](O)[C@]2(CCc3ccccc3O2)O1	-5.0	i	i	102.0	-2.6	99.0	nt	nt	nt	nt
COc1ccc(-c2cn3cccnc3n2)cc1F	-1.0	i	i	103.0	-1.6	106.0	nt	nt	nt	nt
Cc1ccc(C(=O)C(C)OC(=O)Cn2cnc3c2c(=O)n(C)c(=O)n3C)cc1 (stereo unspecified)	nt	i	i	nt	0.0	nt	nt	nt	nt	nt
COc1ccc(CN(C)Cc2nc(Cc3cccc(F)c3)no2)c2cccnc12	-5.0	i	25*	99.0	0.8	100.0	i	i	-1.05	-18.0
c1ccc2[nH]c(CSc3ncnc4c3oc3ccccc34)nc2c1	0.0	i	100*	99.0	3.0	103.0	21.5%*	i	-0.842	-11.0
CCOC(=O)c1c(-c2ccccc2)csc1NC(=O)C1CCCO1 (stereo unspecified)	4.0	i	i	104.0	6.7	100.0	nt	nt	nt	nt
Cc1c(Cc2ccccc2)c(=O)oc2cc(OCC(=O)NCC(O)c3ccccc3)ccc12 (stereo unspecified)	2.0	i	i	105.0	1.6	100.0	nt	nt	nt	nt
CCOC(=O)c1cnc2sc3c(n2c1=O)CCCC3	2.0	i	100*	97.0	3.8	95.0	i	i	-1.12	-8.0
COc1ccc(-c2c(C(F)(F)F)[nH]n3c(=O)cc(-c4ccccc4)nc23)cc1	-3.0	i	100*	98.0	2.5	91.0	49.0%*	i	-0.918	-17.5
O=C(CSc1ncc(-c2ccccc2)n1-c1ccccc1)NCc1ccco1	-3.0	i	25*	89.0	1.2	93.0	i	i	-0.983	-8.5
Oc1ccccc1Cc1c(O)ccc2ccccc12	nt	i	25*	nt	5.2	nt	38.5%*	i	-1.13	-8.5
CCOc1ccc(Nc2cc(Nc3ccccc3OCC)nc(C=C(C#N)C#N)n2)cc1	6.0	i	i	105.0	5.3	110.0	i	i	-1.31	-2.5
CCn1c(SCC(=O)c2ccc3c(c2)OCCO3)nnc1C(C)C	1.0	i	i	104.0	1.5	105.0	i	i	-1.01	-8.5
O=C(CSc1ccc(-c2cccnc2)nn1)Nc1ccc(F)cc1	7.0	i	i	104.0	-0.2	105.0	nt	nt	nt	nt
CC[n+]1c(/C=C2/C=C(C)CC(C)(C)C2)sc2ccc(OC)cc21	9.0	i	25*	86.0	7.5	89.0	55.5%*	i	-0.888	-25.5
O=c1oc2ccccc2cc1-c1nc2c(s1)CCCC2	nt	i	25*	nt	2.2	nt	i	i	-1.25	-7.5
C#CCOCCOCCOCCNc1nc(N2CCOCC2)nc(N2CCN(C(=O)[C@H]([C@@H](C)CC)n3cc([C@@H](N)CC(C)C)nn3)CC2)n1	15.0	i	i	110.0	-2.8	119.0	nt	nt	nt	nt
COc1ccc(C2CC(c3ccccc3)=NN2C(=O)CSc2nnnn2-c2cccc(C)c2)cc1 (stereo unspecified)	nt	i	i	nt	-1.0	nt	nt	nt	nt	nt
CCN(c1cccc(C(F)(F)F)c1)S(=O)(=O)c1ccc2c(c1)CCN2C(=O)C1CC1	2.0	i	100*	105.0	3.1	99.0	i	i	-1.22	-17.0
SMILES	MEKK2 mut-MEK5	ANO1 activ	TMEM16A inh	MEKK3 PB1 HTS	NTR1 ag	MEKK2wt PB1 HTS	TMEM16A reconf	HEK293 Ca mobil	Parental YFP cnt	ClC-1 rat inh
CC(Sc1ccc2c(c1)OCCO2)C(=O)Nc1ccc(N2CCOCC2)cc1 (stereo unspecified)	-7.0	i	i	100.0	-0.1	94.0	nt	nt	nt	nt
CCc1nnc(NC(=O)C2Cc3ccccc3CN2S(=O)(=O)c2c(C)c(C)cc(C)c2C)s1 (stereo unspecified)	-3.0	i	25*	98.0	6.1	94.0	i	i	-1.04	6.0
Cc1ccc(CNC(=O)c2ccc(N3CCC4(CC3)CC(c3ccccc3)=NO4)c(NC(=O)c3c(Cl)cccc3Cl)c2)cc1	nt	i	i	nt	-1.8	nt	nt	nt	nt	nt
CCOC(=O)c1sc(Nc2ccccc2)nc1C	4.0	i	i	106.0	0.5	106.0	nt	nt	nt	nt
Cc1cc(C)n2c(Nc3ccc4c(c3)OCCO4)c(-c3ccc(C)o3)nc2n1	8.0	i	i	105.0	11.1	101.0	i	i	-1.17	0.0
Cc1cc(SCC(=O)c2cccs2)n2nc(C)c(-c3ccccc3)c2n1	-2.0	i	i	114.0	4.4	95.0	nt	nt	nt	nt
COc1ccccc1N1CCN(C(=O)CSc2nnc3n2C(C)(C)Cc2ccccc2-3)CC1	4.0	i	25*	100.0	2.9	104.0	i	i	-1.09	-4.0
CCN(CC)c1ccc(C=Nc2ccccc2)c(O)c1	7.0	i	i	109.0	0.3	103.0	nt	nt	nt	nt

High-throughput results (PubChem BioAssay)
